Test results reported in PubChem BioAssay (NCI).
The panel holds about 83,000 compounds, 20% with a hit somewhere; the sample as a whole holds those more often.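 Interpretation: 100, growth as untreated; towards 0, rising growth inhibition; 0, no net growth; 0 to -100, cell death. Compounds scoring below 10 were considered active.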 Values without a mark were called inactive. Calls of active or inactive are those of the source.

Assays:
Assay in all cases: NCI-60 one-dose screen, 48 h (100 = growth as untreated, 0 = no growth, -100 = all killed)
Settings in all cases: 10 µM
HCT-15 colon = tested on: HCT-15 colon
HT29 colon = tested on: HT29 colon
SNB-75 CNS = tested on: SNB-75 CNS
SNB-19 CNS = tested on: SNB-19 CNS
U251 CNS = tested on: U251 CNS
PC-3 prostate = tested on: PC-3 prostate
SK-MEL-5 melanoma = tested on: SK-MEL-5 melanoma
LOX IMVI melanoma = tested on: LOX IMVI melanoma
SK-MEL-28 melanoma = tested on: SK-MEL-28 melanoma
UACC-62 melanoma = tested on: UACC-62 melanoma

SMILES | growth (HCT-15 colon) | growth (HT29 colon) | growth (SNB-75 CNS) | growth (SNB-19 CNS) | growth (U251 CNS) | growth (PC-3 prostate) | growth (SK-MEL-5 melanoma) | growth (LOX IMVI melanoma) | growth (SK-MEL-28 melanoma) | growth (UACC-62 melanoma)
CCCn1c(=O)c2[nH]c(-c3ccc(OCc4nc5ccc(F)cc5[nH]4)cc3)nc2n(CCC)c1=O | 28.7% | 26.7% | -23.5% (active) | 50.4% | 0.191% (active) | 36.3% | -22.5% (active) | -29.3% (active) | 38% | 
CC(=C(c1ccc(OCCCN(C)C)cc1)c1ccc(OCCCN(C)C)cc1)c1ccccc1 | -92.1% (active) | -78.4% (active) | -77.5% (active) | -98.1% (active) |  | -74.2% (active) | -100% (active) | -100% (active) | -99.3% (active) | -99.3% (active)
O=C(c1ccc(Cl)cc1)C1[C@H](c2ccccc2Br)[C@@H](c2ccccc2)NC12C(=O)Nc1ccc(Cl)cc12 (some centres undefined) | 8.84% (active) | -14.6% (active) | 36.5% | 33.6% |  | 38.1% | 15.9% | -91% (active) | 55.4% | 22%
O=C1Nc2ccc(Cl)cc2/C1=C/c1ccc(OCc2ccccn2)cc1 | 35.7% | 67.5% | 113% | 50.7% |  | 62.1% | 89.5% | 56.5% | 100% | 66.7%
Cn1c(O)c(N=Nc2nc(-c3cc4ccccc4oc3=O)cs2)c2cc(Br)ccc21 | 88.5% | 118% | 54.7% | 12.5% |  | 102% | 96% | 56.7% | 99.8% | 65%
COc1ccc(N(C)c2cc(C#N)nc3ccccc23)cc1/C=C/C(=O)NO | -59.4% (active) | -19.5% (active) | -24.6% (active) | -44.5% (active) |  | -9.99% (active) | -67.5% (active) | -97.6% (active) | -73.8% (active) | -72.2% (active)
OCc1[nH]nc2cc(Nc3ncc4ccc(Br)c(OC5CCC(O)CC5)c4n3)ccc12 (centres undefined) | -5.87% (active) | -41.1% (active) | -44.1% (active) | 6.37% (active) |  | 9.54% (active) | -99.1% (active) | -81.5% (active) | -68.7% (active) | 
COc1cc2c(cc1OC)/C(=C\c1sc(Nc3ccc(O)cc3)nc1O)C(C(=O)O)=N2 | 24.1% | 10% | -16.4% (active) | 24.3% |  | 19.1% | 14.4% |  | 47.6% | 20%
CC1(C)CC[C@]2(C(=O)N3CCOCC3)CC[C@]3(C)C(=CC[C@@H]4[C@@]5(C)CC[C@H](NCO)C(C)(C)[C@@H]5CC[C@]43C)[C@H]2C1 | -83% (active) | -60.8% (active) | -93.2% (active) |  | -88.7% (active) | -61.6% (active) | -97.6% (active) | -83.8% (active) | -98.9% (active) | -93.9% (active)
CC(C)C1=C[C@@]23CC[C@@H]4[C@](C)(CCC[C@]4(C)C(=O)NCc4ccccc4)[C@H]2C[C@@H]1[C@H]1C(=O)CCC(=O)[C@H]13 | 56% | 81.7% | 80.8% | 83.2% |  | 36.9% | 69.3% | 27% | 68.6% | 59.6%
C=C(C)[C@@H]1CC[C@]2(COP(=O)(OCC)OCC)CC[C@]3(C)[C@H](CC[C@@H]4[C@@](C)(CCCN)[C@H](C(=C)C)CC[C@]43C)[C@@H]12 | 9.75% (active) | 5.73% (active) | 34.4% | 40.4% |  | 13.1% | -47.6% (active) | 1.01% (active) | 31.7% | 35.3%
CCOC(=O)N/C(=C1/OCCN1C)[P+](c1ccccc1)(c1ccccc1)c1ccccc1 | 98.5% | 60.3% | 84.3% | 71.6% |  | 50.5% | 82.8% | 57.5% | 61.3% | 51%
COc1ccc(-c2cc(C(=O)N=Nc3c(O)[nH]c4ccc(Br)cc34)c3ccccc3n2)cc1 | -60.8% (active) | -1.14% (active) | 108% | -3.47% (active) |  | 23.1% | 84.8% | -51.5% (active) | 65.9% | 
COc1cc2c3c(n(CCCn4ccnc4)c(=O)c2cc1OC)-c1nc2c(cc1C3=O)OCO2 | 52.1% | 31.5% | 82.8% |  | 20.9% | 60.4% | 7.02% (active) | 0.388% (active) | 80.9% | 4.19% (active)
COc1ccc(C=CC(=O)c2ccc(-n3c(C)nc4c(cnn4-c4ccccc4)c3=O)cc2)cc1 | 53.5% | 71.5% | 98.1% | 81.8% |  | 65.1% | 27.7% | 43.9% | 90.4% | 50%
Nc1cccnc1/C=N/NC(=S)NCCNC(=O)c1ccc(-n2nc(-c3ccccc3O)nc2-c2ccccc2O)cc1 | 17.9% | -42.8% (active) | 48.1% | 13.2% |  | 9.05% (active) | -42% (active) | -45.2% (active) | 14.8% | -62.6% (active)
Clc1ccc(/C=N/Nc2ncnc3sc4c(c23)CCN(Cc2ccccc2)C4)cc1 | -25.1% (active) | -75.3% (active) | -85% (active) | 18.4% |  | -59.7% (active) | 38.9% | -52.1% (active) | -19% (active) | 18.9%
COc1ccc(NC(=O)Cn2c(/C=C/c3ccc(N(C)C)cc3)nc3ccccc3c2=O)cc1 | 57% | 44.7% | 84.1% | 70.7% |  | 64.5% | 30.7% | 13.8% | 45.6% | 40.9%
O=C(Nc1ccc(OCc2ccccc2)cc1)Nc1ccc(Cl)c(C(F)(F)F)c1 | 9.69% (active) | 6.91% (active) | -20.2% (active) | 8.37% (active) |  | -0.967% (active) | -96.6% (active) | -25.1% (active) | 14.3% | 
COc1ccccc1[C@H]1C(C(=O)c2ccc(O)cc2)C2(N[C@@H]1c1ccccc1)C(=O)Nc1ccc(Br)cc12 (some centres undefined) | 34.4% | -9.98% (active) | 41% | 49.3% |  | 23.2% | 26.4% | -39.3% (active) | 60% | 38.1%
Cc1cccc(NC(=O)CSc2nc3ccc(F)cc3c(=O)n2-c2ccc(Cl)cc2)c1C | 70.5% | 76.3% | -20.7% (active) | 7.05% (active) |  | 68.9% | 88.2% |  | 74.3% | 80.8%
COc1ccc(C(=O)CSc2nnc(-c3c[nH]c4ccccc34)n2-c2ccccc2)cc1 | 73.3% | 83.1% | 15% |  | 34.4% | 50.3% | 81.3% | 43.5% | 49.7% | 25.8%
COc1cc2oc(-c3cccc(C(=O)Nc4ccc(Cl)cc4)c3)cc(=O)c2c(OCCNC(=O)CNC(=O)OC(C)(C)C)c1OC | 40.9% | 63.2% | 74.9% | 78.9% |  | 57.2% | 31.2% |  | 69.4% | 81%
COc1cccc(/C=C2\N=C(C)N(CCc3ccc(S(N)(=O)=O)cc3)C2=O)c1 | 105% | 108% | 98% | 95.1% |  | 98.4% | 102% | 97.4% | 105% | 94%
CN1CCN(c2ccc(Nc3nc(NCCCNC(=O)C4CCCCC4)c4sccc4n3)cc2)CC1 | 2.76% (active) | -1.75% (active) | 62.9% | 77.3% |  | 50.6% | 22.3% | 10.2% | -81.3% (active) | 
O=C1NC(=NC23CC4CC(CC(C4)C2)C3)N/C1=C\c1ccc2ncsc2c1 | -3.34% (active) | 13.6% | -44.1% (active) | 6.09% (active) |  | 11.4% | 2.01% (active) | 2.05% (active) | 0.351% (active) | 7.15% (active)
CN(C)c1ccc(/C=C/c2nc3ccccc3c(=O)n2CC(=O)Nc2ccc(Cl)cc2)cc1 | 42.2% | 31.9% | 64% | 34.8% |  | 30.2% | 55.7% | 9.3% (active) | 66% | 70.6%
O=c1[nH]c2ccccc2cc1CSc1ccc(Nc2nccc(-c3ccc(C(F)(F)F)cc3)n2)cc1 | 29.7% | 28.8% | 19.1% | 33.1% |  | 43.8% | 89.2% | 15.5% | 78.7% | 81.9%
CN1C(=O)N(C)C2SC(N/N=C/c3ccccc3F)=NC21 (centres undefined) | 28.2% | 28.2% | 91.1% | 63.4% |  | 81.5% | 57.9% | 50.2% | 69.2% | 26.8%
